Common to all, as to experiment: NCI-60 one-dose screen, 48 h (100 = growth as untreated, 0 = no growth, -100 = all killed)
Holding throughout (settings): 10 µM unless noted

For experiment [1], the system named is BT-549 breast.
The subject of experiment [2] is MDA-MB-435 melanoma.
In experiment [3] the test system is SW-620 colon.
Experiment [4] concerns MCF7 breast.
The subject of experiment [5] is HCT-116 colon.
For experiment [6], the system named is HCC-2998 colon.
For experiment [7], the system named is KM12 colon.

Compounds without any hit were thinned out: in the full panel of roughly 83,000, 20% have a hit.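 Single-dose data. Exposure time 48 hours. Values below 10 considered active.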 Values without a mark were called inactive. Active and inactive are the calls of the source.

In PubChem BioAssay (NCI) one finds growth data, which are given here for 24 compounds.

As for `COc1cc(C2=N/C(=C\c3cc4ccccc4nc3Oc3ccccc3)C(=O)N2C(=N)N)cc(OC)c1OC`, the growth in experiment [1] was 32.7%; in experiment [2] it was 95.2%; in experiment [3] it was 87.8%; in experiment [4] it was 75.5%; in experiment [5], 52.8%; in experiment [6], 75.2%. For the same compound, the growth in experiment [7] is 79.6%.

In the case of `c1ccc2nc(N3CCOCC3)c(N3CCCCC3)nc2c1`, the growth in experiment [1] was 109%; in experiment [2], 106%; in experiment [3], 104%; in experiment [4], 93.8%; in experiment [5], 102%; in experiment [6], 103%. Also, the growth in experiment [7] is 101%.

`CCCS(=O)(=O)Nc1ccc(F)c(C(=O)c2c[nH]c3ncc(-c4ccc(OCCCC5CCCCN5)nc4)cc23)c1F` (configuration not stated): the growth was 57.5% in experiment [1]; 25.9% in experiment [2]; 116% in experiment [3]; 69.4% in experiment [4]; 70% in experiment [5]; 108% in experiment [6]. Besides, in experiment [7], the growth was 103%.

Take `CC(C)(C)c1nn(-c2ccccc2)c2c1COCN2Cc1ccc(Cl)cc1`: the growth in experiment [1] is 122%; in experiment [2] it was 100%; in experiment [3], 82.9%; in experiment [4] it was 80.1%; in experiment [5] it was 62.8%; in experiment [6], 51.9%. Further, the growth in experiment [7] was 86.4%.

In the case of `CCOC(=O)c1c(C)nc2c(c1N)CC(=O)N2CCc1ccccc1`, the growth in experiment [1] was -17.1% (active); in experiment [2], 8.84% (active); in experiment [3] it was -67.5% (active); in experiment [4], 11.8%; in experiment [5] it was 6.98% (active); in experiment [7], 16.1%.

Take `Cc1ccn2c3c(c(C(=O)O)c2c1)C(=O)c1ccccc1C3=O`: the growth in experiment [1] was 58.9%; in experiment [2] it was -78.2% (active); in experiment [3] it was 74.1%; in experiment [4], 61.1%; in experiment [5] it was 82.3%; in experiment [6] it was 62%. Also, in experiment [7], the growth is 66.7%.

As to `CCCCC1=c2c([nH]c3ccc(OC)cc23)=NC2C=CC=NC12` (configuration not stated), the growth is 98.9% in experiment [1]; 93.4% in experiment [2]; 98.5% in experiment [3]; 13.5% in experiment [4]; 74.8% in experiment [5]; 38.9% in experiment [7].

Regarding `Cc1cnc(SCc2ccc(Cl)cc2Cl)nc1Nc1ccc(Cl)c(Cl)c1`, the growth in experiment [1] is 101%; in experiment [2], 104%; in experiment [3] it was 102%; in experiment [4], 85.4%; in experiment [5] it was 77.3%; in experiment [7], 89.4%.

Take `Cc1cccc(C)c1NCc1nnc(-c2ccco2)o1`: the growth in experiment [1] is 99%; in experiment [2], 103%; in experiment [3], 93.8%; in experiment [4] it was 87.1%; in experiment [5] it was 84.1%; in experiment [7], 91.6%.

In the case of `CCCCC(=O)Nc1c(C(=O)Nc2ccccc2)sc2nc3c(cc12)C(OC(=O)CCCC)CCC3` (configuration not stated), the growth in experiment [1] was 85.4%; in experiment [2], 108%; in experiment [3], 50.1%; in experiment [4], 82.9%; in experiment [5], 101%; in experiment [7] it was 99.9%.

With `Cc1nc2sc(C(=O)Nc3cccc4ccccc34)c(N)c2cc1C(C)O` (configuration not stated), the growth in experiment [1] was 26.2%; in experiment [2] it was -33.7% (active); in experiment [3] it was 30.5%; in experiment [4], 17.8%; in experiment [5], 8.51% (active); in experiment [6] it was 15.7%. For the same compound, the growth in experiment [7] was 18.2%.

With `O=C(Nc1ccc2ncnc(Nc3cccc(C(F)(F)F)c3)c2c1)c1cccs1`, the growth was 71.8% in experiment [1]; 63.3% in experiment [2]; 27.7% in experiment [3]; 32.2% in experiment [4]; 38.3% in experiment [5]; 62.8% in experiment [6]. The growth in experiment [7] is 49.6%.

In the case of `O=C1CC23OC4ON=C(Br)C4C2C(O)c2ccccc2N13` (configuration not stated), the growth was 105% in experiment [1]; 111% in experiment [2]; 101% in experiment [3]; 88.5% in experiment [4]; 94.5% in experiment [5]; 103% in experiment [6]. In addition, the growth in experiment [7] was 100%.

With `Nc1c(C(=O)Nc2ccccc2Cl)sc2nc3c(cc12)CN(Cc1ccccc1)CC3`, the growth in experiment [1] was 93.8%; in experiment [2], 107%; in experiment [3], 94.1%; in experiment [4] it was 92.9%; in experiment [5], 103%; in experiment [7], 96.1%.

Regarding `COc1cc(C2=NN(C(C)=O)C(c3cccc(Nc4ccnc5cc(C(F)(F)F)ccc45)c3)C2)cc(OC)c1OC` (configuration not stated), the growth is 46.2% in experiment [1]; 56.6% in experiment [2]; 66.1% in experiment [3]; 37.9% in experiment [4]; 48.4% in experiment [5]; 64.8% in experiment [7].

For the compound `CCOC(=O)c1c(C)nc2c(c1N)/C(=C/c1ccccn1)C(=O)N2Cc1ccccc1`, the growth in experiment [1] was 15.9%; in experiment [2], 11.2%; in experiment [3] it was 1.97% (active); in experiment [4] it was 2.76% (active); in experiment [5] it was -21.8% (active); in experiment [6], 11.2%. In experiment [7], the growth is 12.2%.

Consider `Nc1c(C(=O)Nc2ccccn2)sc2nc3c(cc12)C(=O)CCC3`, for which the growth was 53.5% in experiment [1]; -42.9% (active) in experiment [2]; 23.7% in experiment [3]; 22% in experiment [4]; 26.3% in experiment [5]; 49.3% in experiment [6]. For the same compound, the growth in experiment [7] was 16.3%.

In the case of `COc1ccc2c(c1)Oc1nc(N)c(C#N)c(N)c1C2Sc1ccc(SC)cc1` (configuration not stated), the growth was 38.9% in experiment [1]; 24.2% in experiment [2]; -8.99% (active) in experiment [3]; -20.7% (active) in experiment [4]; 10.2% in experiment [5]; 58.9% in experiment [6]. Also, the growth in experiment [7] was 53.3%.

Turning to `O=C(Nc1cc(Br)ccn1)c1cc2cc(Nc3nc(-c4ccccc4)nc4ccccc34)ccc2oc1=O`, the growth in experiment [1] is 103%; in experiment [2], 116%; in experiment [3], 104%; in experiment [4], 91.1%; in experiment [5] it was 98.5%; in experiment [6], 92.7%. Also, the growth in experiment [7] is 102%.

As for `COc1ccc(C(=O)c2cc(OC)c(C)c(OC)c2)cc1OC(=O)CCl`, the growth was 15.6% in experiment [1]; -17.2% (active) in experiment [2]; 24.1% in experiment [3]; 13.4% in experiment [4]; 10.2% in experiment [5]; 24.9% in experiment [6]. In experiment [7], the growth was 19.1%.

Regarding `NC(=O)c1ccc(C2C3=C(CCCC3=O)OC3=C2C(=O)c2ccccc2C3=O)cc1` (configuration not stated), the growth in experiment [1] was 81.4%; in experiment [2] it was -87.4% (active); in experiment [3], 12%; in experiment [4], -28.8% (active); in experiment [5] it was 1.17% (active); in experiment [7], 44.1%.

`Cc1c(Cl)cccc1NC(=O)c1sc2nc3c(cc2c1N)CN(Cc1ccccc1)CC3`: the growth in experiment [1] was 61.9%; in experiment [2], -4.11% (active); in experiment [3] it was 16.8%; in experiment [4] it was 16.1%; in experiment [5], 39.3%; in experiment [7], 30.8%.

In the case of `CC1=C/C(=N\N=C2/C=C(C)CC(C)(C)C2)CC(C)(C)C1`, the growth in experiment [1] is 112%; in experiment [2] it was 108%; in experiment [3] it was 106%; in experiment [4], 102%; in experiment [5] it was 98.1%; in experiment [7], 107%.

Take `O=c1c2ccccc2n(CC(O)CN2CCCC2)c2c(Br)cccc12` (configuration not stated): the growth in experiment [1] was 92.2%; in experiment [2], 86.8%; in experiment [3], 94.9%; in experiment [4] it was 92.9%; in experiment [5] it was 90.4%; in experiment [7] it was 94%.
